Measurements: PubChem BioAssay (NCI)
About 79,000 compounds went through this panel and 15% of them were active in at least one assay; those are over-represented in the sample as a whole. Values without a mark were called inactive. Activity calls are given as the source filed them. Rule as the data show it: active = growth inhibition above about 70%; inactive = the rest.

Columns and labels:
[1] = NCI Yeast Anticancer Drug Screen. Data for the mec2-1 strain (AID 157); details: S. cerevisiae mec2-1 strain, hits give high values
In short: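 Readout is yeast growth inhibition, normalised to vehicle-treated controls, in the mec2-1 strain exposed to compound.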

[2] = NCI Yeast Anticancer Drug Screen. Data for the rad14 strain (AID 159);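 also: 0% = growth of vehicle-treated control cultures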; details: S. cerevisiae rad14 strain growth inhibition, hits give high values
In short: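 Inhibition of growth is reported for a repair-deficient yeast mutant following compound treatment, calculated relative to cultures that received vehicle.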

[3] = NCI Yeast Anticancer Drug Screen. Data for the sgs1 mgt1 strain (AID 161);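 also: 0% = growth of cultures given vehicle only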; details: S. cerevisiae sgs1 mgt1 strain, hits give high values
In short: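 Yeast cells carrying a defined DNA-repair defect were exposed to test compounds. Growth inhibition was measured relative to vehicle-treated controls.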

[4] = NCI Yeast Anticancer Drug Screen. Data for the CLN2oe strain (AID 163);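 also: 0% = growth of vehicle-only control cultures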; details: S. cerevisiae CLN2oe strain, hits give high values
In short: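 Values reflect how much compound exposure reduced yeast growth, referenced to vehicle-exposed cells. Assay organism is a strain with a defined genetic change affecting cell-cycle control.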

[5] = NCI Yeast Anticancer Drug Screen. Data for the cln2 rad14 strain (AID 165);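 also: 0% = growth equal to vehicle treated cultures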; details: S. cerevisiae cln2 rad14 strain, hits give high values
In short: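 Relative to vehicle controls, growth inhibition of compound-treated cln2 rad14 yeast was recorded.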

[6] = NCI Yeast Anticancer Drug Screen. Data for the bub3 strain (AID 167); details: S. cerevisiae bub3 mutant strain, hits give high values
In short: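 Mutant yeast screening strain plus compound; vehicle-treated cultures serve as the 0% inhibition reference.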

[7] = NCI Yeast Anticancer Drug Screen. Data for the mlh1 strain (AID 171);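 also: 0% = growth of vehicle-treated control cultures of the same strain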; details: S. cerevisiae mlh1 strain growth inhibition, hits give high values
In short: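 Steps: expose the defined-mutant yeast strain to compound; expose a parallel culture to vehicle; measure growth; express compound effect as inhibition relative to the vehicle culture.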

[8] = NCI Yeast Anticancer Drug Screen. Data for the sgs1 strain (AID 173);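 also: 0% = growth of vehicle-only control cultures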; details: S. cerevisiae sgs1 mutant, hits give high values
In short: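 Treat defined-mutant yeast with compound; measure growth; calculate inhibition relative to vehicle-treated cells.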

[9] = NCI Yeast Anticancer Drug Screen. Data for the mlh1 rad18 strain (AID 175); details: S. cerevisiae mlh1 rad18 strain growth inhibition, hits give high values
In short: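 Test agents were incubated with a yeast strain of defined genotype (DNA damage repair defect). Inhibition of growth was derived by comparison with vehicle-exposed cultures.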

[10] = NCI Yeast Anticancer Drug Screen. Data for the rad18 strain (AID 177); details: S. cerevisiae rad18 mutant growth inhibition, hits give high values
In short: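 A genetically defined yeast mutant impaired in DNA damage repair was treated with test compounds, then its growth was measured against cultures receiving vehicle alone.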

[11] = NCI Yeast Anticancer Drug Screen. Data for the rad52 strain (AID 147);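 also: 0% = growth of vehicle-treated control cultures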; details: S. cerevisiae rad52 mutant growth inhibition, hits give high values
In short: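 Screen used a yeast mutant impaired in DNA repair. After compound exposure, growth was measured. Values reflect inhibition compared with vehicle-treated cells.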

[12] = NCI Yeast Anticancer Drug Screen. Data for the wt1 strain (AID 149);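 also: 0% = growth of vehicle-treated wt1 cultures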; details: S. cerevisiae wt1 strain (SPY 50644) growth inhibition, hits give high values
In short: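 Each compound is tested on wt1 yeast and the loss of growth versus vehicle gives the inhibition value.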

[13] = NCI Yeast Anticancer Drug Screen. Data for the rad50EPP+ strain (AID 151);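 also: 0% = growth of vehicle-treated control cultures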; details: S. cerevisiae rad50 mutant strain, hits give high values
In short: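 Exposing the rad50EPP+ strain to each compound, growth was compared with vehicle-only cultures to give inhibition.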

[14] = NCI Yeast Anticancer Drug Screen. Data for the mgt1 strain (AID 153); details: S. cerevisiae mgt1 mutant growth inhibition, hits give high values
In short: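 Genetically defined yeast (mgt1) treated with compound; inhibition of growth expressed against vehicle-treated controls.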

[15] = NCI Yeast Anticancer Drug Screen. Data for the rad50 strain (AID 155);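 also: 0% = growth of vehicle-only cultures of the same strain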; details: S. cerevisiae rad50 strain growth inhibition, hits give high values
In short: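 Vehicle-treated cultures provide the reference for the growth inhibition reported for compound-exposed, repair-deficient yeast.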

[16] = NCI Yeast Anticancer Drug Screen. Data for the wt2 strain (AID 169); details: S. cerevisiae wt2 strain growth inhibition, hits give high values
In short: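 Values express reduction in yeast growth under compound treatment, referenced to vehicle-treated cells.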

[17] = at 5.0 µM (retest, dose inferred, filed as 0.5)
[18] = at 50.0 µM (retest, dose inferred, filed as 5.0)

## COc1ccc(/C=C/C(=O)C(C)(C)Br)cc1
[1]; [17]
  growth inhibition: 11%
[1]; at 11.0 µM
  growth inhibition: 96% (active)
[1]; at 33.0 µM
  growth inhibition: 97% (active)
[1]; [18]
  growth inhibition: 98% (active)
[1]; at 50.0 µM
  growth inhibition: 96.6% (active)
[1]; at 100.0 µM
  growth inhibition: 97% (active)
[2]; at 1.2 µM
  growth inhibition: 28%
[2]; at 3.7 µM
  growth inhibition: 69%
[2]; at 11.0 µM
  growth inhibition: 93% (active)
[2]; at 33.0 µM
  growth inhibition: 96% (active)
[2]; at 100.0 µM
  growth inhibition: 99% (active)
[3]; [17]
  growth inhibition: 86% (active)
[3]; [18]
  growth inhibition: 97% (active)
[3]; at 50.0 µM
  growth inhibition: 93.7% (active)
[4]; at 1.2 µM
  growth inhibition: 0%
[4]; at 3.7 µM
  growth inhibition: 3%
[4]; at 11.0 µM
  growth inhibition: 20%
[4]; at 33.0 µM
  growth inhibition: 36%
[4]; at 100.0 µM
  growth inhibition: 89% (active)
[5]; [17]
  growth inhibition: 52%
[5]; [18]
  growth inhibition: 92% (active)
[5]; at 50.0 µM
  growth inhibition: 91.5% (active)
[6]; at 1.2 µM
  growth inhibition: -9%
[6]; at 3.7 µM
  growth inhibition: -7%
[6]; [17]
  growth inhibition: 26%
[6]; at 11.0 µM
  growth inhibition: 4%
[6]; at 33.0 µM
  growth inhibition: 25%
[6]; [18]
  growth inhibition: 99% (active)
[6]; at 50.0 µM
  growth inhibition: 73.3% (active)
[6]; at 100.0 µM
  growth inhibition: 82% (active)
[7]; at 1.2 µM
  growth inhibition: 5%
[7]; at 3.7 µM
  growth inhibition: 19%
[7]; at 11.0 µM
  growth inhibition: 33%
[7]; at 33.0 µM
  growth inhibition: 54%
[7]; at 100.0 µM
  growth inhibition: 94% (active)
[8]; at 1.2 µM
  growth inhibition: 69%
[8]; at 3.7 µM
  growth inhibition: 87% (active)
[8]; at 11.0 µM
  growth inhibition: 91% (active)
[8]; at 33.0 µM
  growth inhibition: 92% (active)
[8]; at 100.0 µM
  growth inhibition: 95% (active)
[9]; [17]
  growth inhibition: 89% (active)
[9]; [18]
  growth inhibition: 99% (active)
[9]; at 50.0 µM
  growth inhibition: 94.4% (active)
[10]; at 1.2 µM
  growth inhibition: 96% (active)
[10]; at 3.7 µM
  growth inhibition: 97% (active)
[10]; at 11.0 µM
  growth inhibition: 97% (active)
[10]; at 33.0 µM
  growth inhibition: 97% (active)
[10]; at 100.0 µM
  growth inhibition: 98% (active)

## Fc1ccc(NC(=S)SCc2ccc(Cl)c(Cl)c2)cc1F
[11]; at 1.2 µM
  growth inhibition: -6%
[11]; at 3.7 µM
  growth inhibition: -8%
[11]; at 11.0 µM
  growth inhibition: 17%
[11]; at 33.0 µM
  growth inhibition: 89% (active)
[11]; at 100.0 µM
  growth inhibition: 98% (active)
[12]; at 1.2 µM
  growth inhibition: -4%
[12]; at 3.7 µM
  growth inhibition: 12%
[12]; at 11.0 µM
  growth inhibition: 33%
[12]; at 33.0 µM
  growth inhibition: 99% (active)
[12]; at 100.0 µM
  growth inhibition: 98% (active)
[13]; at 1.2 µM
  growth inhibition: -2%
[13]; at 3.7 µM
  growth inhibition: 25%
[13]; at 11.0 µM
  growth inhibition: 60%
[13]; at 33.0 µM
  growth inhibition: 98% (active)
[13]; at 100.0 µM
  growth inhibition: 98% (active)
[14]; at 1.2 µM
  growth inhibition: -3%
[14]; at 3.7 µM
  growth inhibition: -4%
[14]; at 11.0 µM
  growth inhibition: 0%
[14]; at 33.0 µM
  growth inhibition: 97% (active)
[14]; at 100.0 µM
  growth inhibition: 98% (active)
[15]; at 1.2 µM
  growth inhibition: -15%
[15]; at 3.7 µM
  growth inhibition: -9%
[15]; [17]
  growth inhibition: 66%
[15]; at 11.0 µM
  growth inhibition: 45%
[15]; at 33.0 µM
  growth inhibition: -12%
[15]; [18]
  growth inhibition: 98% (active)
[15]; at 50.0 µM
  growth inhibition: 90.3% (active)
[15]; at 100.0 µM
  growth inhibition: 97% (active)
[1]; at 1.2 µM
  growth inhibition: -4%
[1]; at 3.7 µM
  growth inhibition: -4%
[1]; [17]
  growth inhibition: 18%
[1]; at 11.0 µM
  growth inhibition: -4%
[1]; at 33.0 µM
  growth inhibition: 60%
[1]; [18]
  growth inhibition: 98% (active)
[1]; at 50.0 µM
  growth inhibition: 93.2% (active)
[1]; at 100.0 µM
  growth inhibition: 99% (active)
[2]; at 1.2 µM
  growth inhibition: 3%
[2]; at 3.7 µM
  growth inhibition: 5%
[2]; at 11.0 µM
  growth inhibition: 24%
[2]; at 33.0 µM
  growth inhibition: 99% (active)
[2]; at 100.0 µM
  growth inhibition: 98% (active)
[3]; [17]
  growth inhibition: 25%
[3]; [18]
  growth inhibition: 98% (active)
[3]; at 50.0 µM
  growth inhibition: 90% (active)
[4]; at 1.2 µM
  growth inhibition: -7%
[4]; at 3.7 µM
  growth inhibition: -10%
[4]; at 11.0 µM
  growth inhibition: -11%
[4]; at 33.0 µM
  growth inhibition: 80% (active)
[4]; at 100.0 µM
  growth inhibition: 97% (active)
[5]; [17]
  growth inhibition: -2%
[5]; [18]
  growth inhibition: 97% (active)
[5]; at 50.0 µM
  growth inhibition: 90.5% (active)
[6]; at 1.2 µM
  growth inhibition: -2%
[6]; at 3.7 µM
  growth inhibition: -4%
[6]; [17]
  growth inhibition: 1%
[6]; at 11.0 µM
  growth inhibition: 21%
[6]; at 33.0 µM
  growth inhibition: 98% (active)
[6]; [18]
  growth inhibition: 97% (active)
[6]; at 50.0 µM
  growth inhibition: 90.8% (active)
[6]; at 100.0 µM
  growth inhibition: 98% (active)
[16]; at 1.2 µM
  growth inhibition: 10%
[16]; at 3.7 µM
  growth inhibition: 13%
[16]; at 11.0 µM
  growth inhibition: 64%
[16]; at 33.0 µM
  growth inhibition: 99% (active)
[16]; at 100.0 µM
  growth inhibition: 99% (active)
[7]; at 1.2 µM
  growth inhibition: -13%
[7]; at 3.7 µM
  growth inhibition: -7%
[7]; at 11.0 µM
  growth inhibition: 27%
[7]; at 33.0 µM
  growth inhibition: 99% (active)
[7]; at 100.0 µM
  growth inhibition: 98% (active)
[9]; [17]
  growth inhibition: 33%
[9]; [18]
  growth inhibition: 97% (active)
[9]; at 50.0 µM
  growth inhibition: 90.6% (active)
[10]; at 1.2 µM
  growth inhibition: -9%
[10]; at 3.7 µM
  growth inhibition: -6%
[10]; at 11.0 µM
  growth inhibition: 30%
[10]; at 33.0 µM
  growth inhibition: 98% (active)
[10]; at 100.0 µM
  growth inhibition: 98% (active)
